Records with an inconclusive call do not appear. A call without a number means that no potency is given here. The source made the active and inactive calls. Calls follow the shape of the dose curve; as a rule, active = well fitted inhibition curve with a large enough effect; inconclusive = small, poorly fitted or top-dose-only effect; inactive = flat fitted curve, though single readings scatter.
Key:
Test in all cases: qHTS profiling for inhibitors of Plasmodium falciparum proliferation (AID 504749); also: nearly all actives have a fitted effect of over 60% in size
Conditions in all cases: P. falciparum in erythrocytes, SYBR Green DNA, 72 h; series mostly up to 28.7 µM
[1] = test system: DFO2036
In short: (§1)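 Fluorescence of SYBR Green-bound parasite DNA, read at 485/535 nm, served as the growth measure. Infected erythrocytes were cultured with compound 72 h; artemisinin (0.29 uM) and DMSO wells defined the normalization range.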

[2] = test system: DIV14
In short: as §1

[3] = test system: DIV17
In short: as §1

[4] = test system: DIV30
In short: as §1

[5] = test system: Dd2
In short: as §1

[6] = test system: ECU
In short: as §1

[7] = test system: FAB9
In short: as §1

[8] = test system: GB4
In short: as §1

[9] = test system: HB3
In short: as §1

[10] = test system: ICS
In short: as §1

[11] = test system: JCK
In short: as §1

[12] = test system: N140
In short: as §1

[13] = test system: P93_24
In short: as §1

[14] = test system: P94_40
In short: as §1

[15] = test system: PAD
In short: as §1

[16] = test system: PC15
In short: as §1

[17] = test system: PC26
In short: as §1

[18] = test system: PC49
In short: as §1

[19] = test system: SC27B
In short: as §1

[20] = test system: CP335
In short: as §1
Potency is read from the fitted curve at half-maximal effect.

SMILES	Potency [1]	Potency [2]	Potency [3]	Potency [4]	Potency [5]	Potency [6]	Potency [7]	Potency [8]	Potency [9]	Potency [10]	Potency [11]	Potency [12]	Potency [13]	Potency [14]	Potency [15]	Potency [16]	Potency [17]	Potency [18]	Potency [19]	Potency [20]
Cc1cc(N)c2ccccc2[n+]1CCCCCCCCCC[n+]1c(C)cc(N)c2ccccc21	79.4 nM (active)	0.161 µM (active)	0.287 µM (active)	256 nM (active)	0.0631 µM (active)	2.51 µM (active)	199 nM (active)	0.144 µM (active)	0.794 µM (active)	0.1 µM (active)	1.12 µM (active)	0.251 µM (active)	0.0708 µM (active)	7.08 µM (active)	2.24 µM (active)	282 nM (active)	510 nM (active)	126 nM (active)	3.16e-05 µM (active)	
CCOC(CN1CCN(CC(C)C(=O)c2ccccc2)CC1)c1ccccc1 (configuration not stated)	inactive			inactive		inactive	inactive		inactive		inactive	inactive			inactive	inactive		inactive	inactive	
COCCOC(=O)C1=C(C)NC(C)=C(C(=O)OC/C=C/c2ccccc2)C1c1cccc([N+](=O)[O-])c1 (configuration not stated)		13.5 µM (active)	8.49 µM (active)		12.6 µM (active)	10 µM (active)	inactive		11.2 µM (active)	11.2 µM (active)	inactive	8.91 µM (active)	11.2 µM (active)		8.91 µM (active)			inactive	10 µM (active)	9.53 µM (active)
CNCCCC1c2ccccc2C=Cc2ccccc21	inactive		2.56 µM (active)			inactive	inactive		inactive		inactive	inactive			inactive			inactive	inactive	
NC1CCN(c2cccc(Cl)n2)CC1	inactive			inactive		inactive	inactive	7.57 µM (active)	inactive	inactive	inactive	inactive			inactive	inactive	inactive	inactive	inactive	inactive
CCCCCCCCCCCCCCCCCCOCC(O)CO (configuration not stated)	inactive	inactive	inactive	inactive	inactive	inactive	inactive	inactive	inactive	inactive	inactive	inactive	inactive	inactive	inactive	inactive	inactive	inactive	inactive	
CC(=O)c1ccc2c(c1)N(CCCN(C)C)c1ccccc1S2	inactive			inactive		inactive	inactive		inactive	inactive		inactive		inactive	inactive	inactive	inactive	inactive	inactive	inactive
c1ccc(CN(CC2=NCCN2)c2ccccc2)cc1		6.75 µM (active)	7.57 µM (active)		12.6 µM (active)		inactive		inactive									3160 nM (active)		
Cc1cc2c(cc1S(N)(=O)=O)S(=O)(=O)CCC2	inactive	inactive	inactive	inactive	inactive	inactive	inactive	inactive	inactive	inactive	inactive	inactive	inactive	inactive	inactive	inactive	inactive	inactive	inactive	
CSc1ccc2c(c1)C(N1CCN(C)CC1)Cc1ccccc1S2 (configuration not stated)		10.7 µM (active)	15.1 µM (active)				inactive	13.5 µM (active)	inactive	8.91 µM (active)	inactive		11.2 µM (active)			inactive		inactive		

Reference: PubChem BioAssay (NCATS)
